# Hits are enriched below; roughly 19% of the tested compounds scored in any of these assays.
# Chronic BCR inh = qHTS Assay to Find Inhibitors of Chronic Active B-Cell Receptor Signaling; 340,000 compounds, 0.05% hits; ABC-DLBCL IkBa-CBG/CBR reporter, luminescence ratio, 4 h; AID 493014, 2011; Potency, µM (titrated, usually from 46.1 µM), inactives show at the highest dose activity change, negative = inhibition, most hits filed as inhibitors; active means well fitted inhibition curve with a large enough effect in the signal ratio, with a control signal flat, not every such curve was filed as active; inconclusive means small, poorly fitted or top-dose-only effect, or effect the other way, or a change in a side signal; the % refers to the signal ratio;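 further: potency means the concentration at half of the fitted maximal effect; plate controls were basal doxycycline-induced cells for no effect and cells given 10 µM MG132 for full effect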
#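 Cell line TMD8 (human ABC DLBCL), stably expressing tet-inducible CBG68-IkBa fusion and CBR; IMDM/0.5% FBS; cpd up to 46 uM; dox induction, 4 h, 37C/5% CO2; dual luminescence; green/red ratio; MG132 control.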
# IL1B secr inh = qHTS for Inhibitors of Inflammasome Signaling: IL-1-beta AlphaLISA Primary Screen | THP-1 LPS/ATP IL-1B secretion, AlphaLISA, 16 h; active compounds read low | activity change, % at 57.5 µM | 360,000 compounds, 4.7% hits | AID 743279, 2014; in the data active means activity change below about -50%; inconclusive means mostly about -30% to -49%; further: on the % scale 0 is the no-effect control and ±100 the full control effect
#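 THP-1 cells pretreated 1 hr with compounds (up to 57.5 uM final), then stimulated with LPS (250 ng/mL final) plus ATP (1.25 mM final); secreted IL-1B measured by AlphaLISA after 16 hr, decreased signal indicating inhibition.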
# DT40 TDP1 CPT = qHTS for Inhibitors of human tyrosyl-DNA phosphodiesterase 1 (TDP1): qHTS in cells in presence of CPT; chicken DT40 Tdp1-/-;hTDP1 cells + 20 nM CPT, ATP luminescence, 48 h; Potency, µM (doses to about 46.2 µM), inactives show top-dose activity change, negative = growth inhibition, actives largely listed as inhibitors; 420,000 compounds, 12% hits; AID 686979, 2013; further: potency means the concentration at half of the fitted maximal effect; on the % scale 0 is the no-effect control and ±100 the full control effect; nearly all actives have a fitted effect of over 55% in size
#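 Chicken DT40 Tdp1-/- cells complemented with human TDP1, 400 cells/well, exposed to compounds plus 20 nM camptothecin for at least 48 h at 37 C; viability read as ATP content by CellTiter-Glo luminescence.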
# SW480 rerep = A quantitative high throughput screen for small molecules that induce DNA re-replication in SW480 colon adenocarcinoma cells; SW480 DNA re-replication, Hoechst DNA content imaging, 48 h; Potency, µM (highest dose often 46.1 µM), inactives show at the highest dose re-replication activation, most hits filed as activators; 340,000 compounds, 1.8% hits; further: potency means the concentration at half of the fitted maximal effect; % of control where 0% means no effect; nearly all actives have a fitted effect of over 55% in size
#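 Hoechst fluorescence of nuclei (405 nm excitation, 500-530 nm emission) measured by plate-scanning imager after 48 hr compound exposure at 37 C; re-replication scored as increased number of nuclei with elevated intensity.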
# MCF10A rerep = A quantitative high throughput screen for small molecules that induce DNA re-replication in MCF 10a normal breast cells | MCF 10A DNA re-replication, Hoechst nuclear intensity, 48 h | Potency, µM (highest dose often 46.1 µM), without a hit: at the highest dose activity, positive = re-replication, most hits filed as activators | 350,000 compounds, 2.9% hits; further: potency means the concentration at half of the fitted maximal effect; % of control where 0% means no effect; nearly all actives have a fitted effect of over 50% in size
# TDP1 cell noCPT = qHTS for Inhibitors of human tyrosyl-DNA phosphodiesterase 1 (TDP1): qHTS in cells in absence of CPT | DT40 Tdp1-/- hTDP1 cells, no CPT, ATP luminescence, 48 h | Potency, µM (series often up to 46.2 µM), for the others: at the highest dose activity change, negative = growth inhibition, hits mostly inhibitors | 420,000 compounds, 15% hits | AID 686978, 2013; further: potency means the concentration at half of the fitted maximal effect; on the % scale 0 is the no-effect control and ±100 the full control effect; nearly all actives have a fitted effect of over 55% in size
#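 Growth kinetics read by CellTiter-Glo luminescence after ≥48 hr at 37 °C. Cells: DT40 Tdp1-/- stably carrying human TDP1, 400 per well, compound exposure in the absence of CPT (DMSO vehicle).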
# * marks the source's active call; other numbers are inactive results; i = inactive; ? = inconclusive; / = not tested or not shown. Unless noted, the call rests on the fitted dose curve; in most records, active means well fitted curve in the direction sought with a large enough effect; inconclusive means small, poorly fitted or top-dose-only effect, or another doubt; inactive means no such curve, though single readings can be large; an effect the other way counts as inactive or inconclusive.
SMILES,Chronic BCR inh,IL1B secr inh,DT40 TDP1 CPT,SW480 rerep,MCF10A rerep,TDP1 cell noCPT
Cc1c(C(=O)OCC(=O)N(C)Cc2ccc(Cl)cc2)oc2ccccc12,-10%,?,1%,?,21%,6%
O=C(CSC1=NS(=O)(=O)c2cc(Cl)ccc2N1)c1ccc(Cl)cc1,?,49,-4%,?,33%,-2%
N#Cc1cc2c(nc1SCc1ccccc1)CCCCC2,2%,15,18µM*,-2%,4%,21µM*
O=C(Cn1ccc(=O)[nH]c1=O)Nc1ccc(O)c([N+](=O)[O-])c1,/,10,-2%,10%,-3%,0%
Cc1ccc(C)c(NC(=O)CN(C)C(=O)c2cc(C3CC3)nn2-c2ccccc2)c1,0%,-8,16µM*,7%,-2%,?
COP(=O)(OC)OC(C(=O)c1ccccc1)c1ccccc1 (configuration not stated),/,15,12%,/,/,19%
C[C@@H]1CCC[C@H](C)N1Cc1nc(Cc2ccccc2Cl)no1,1%,23,15µM*,-31%,3%,?
Cc1ccsc1C1C=C(c2cccc(Br)c2)Nc2ncnn21 (configuration not stated),?,-17,?,-1%,2%,?
CCOc1cccc2sc(N3CCN(C(=O)c4ccco4)CC3)nc12,?,/,15µM*,/,/,16µM*
Cc1cc(C(=O)N2CCN(c3ccc([N+](=O)[O-])cc3)CC2)co1,0%,-5,?,3%,3%,?
CSc1nnc2c3cc(C)ccc3n(Cc3ccccc3)c2n1,-2%,25,?,7%,?,12µM*
Cc1ccc(C(=O)N2CCN(S(=O)(=O)N3CCCCC3)CC2)cc1,-3%,i,-4%,-12%,-8%,1%
COc1cccc(Nc2ncc3nc(-c4cc(F)cc(F)c4)c(=O)n(C4CC4)c3n2)c1,/,/,11%,/,/,2%
COC(=O)C1C(=O)c2c([nH]c(C(=O)OC3CCCC3)c2C)CC1C (configuration not stated),/,?,-78%,4%,1%,?
COc1ccccc1CCNC(=O)C(=O)NCC1OCCN1S(=O)(=O)c1ccc(Br)cc1 (configuration not stated),-2%,8,-3%,7%,?,-4%
Cn1nc(C(F)(F)F)c(/C=N/OC(=O)c2ccccc2)c1SCc1ccccc1Cl,1%,?,?,16µM*,18µM*,-27%
CCCNC(=O)c1cn(CC)c2cc(N3CCN(C(=O)c4ccco4)CC3)c(F)cc2c1=O,-1%,-6,?,-13%,-2%,21µM*
O=c1[nH]nc(Cc2ccc([N+](=O)[O-])cc2)c2ccccc12,-19%,60,?,-10%,9%,?
COc1ccc(CC(=O)NCc2cccs2)cc1,-9%,45,23µM*,?,?,15µM*
